Laboratory results from the supplement of paper PMC10849652.
About 7,900 targets were measured; listed, in parts, are those with a hit and a random draw of the rest. About 0.6% of all pairs of compound and target were hits. Values without a mark were called inactive.

Experiments:
Test in all cases: log2 fold change, soluble protein after heating vs DMSO (PISA); higher = thermal stabilisation; K562 cells, 10 uM, 30 min; active = over 0.2 and 3.5 SD of the protein, either way, in both replicates (recomputed)
[1] = compound: COC1=CC=C(C=C1)CN2C=CC3=C2C=C(C=C3)C(=O)NO
How it was run: (§1)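 K562 cells at 2×10^6 cells/mL were treated with 10 μM compound for 30 min. Aliquots were heated for 3 min across 48°C-58°C, pooled, and extracted in PBS with 0.5% NP-40 at 4°C; soluble protein was the supernatant after 21,000xg for 90 min. Soluble protein was quantified by TMTpro 16plex LC-MS/MS with channel sums equalised, and reported as log2 fold change in thermal stability against DMSO controls, with values from duplicates.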

[2] = compound: CON(C)C(=O)N1N=C(c2cc(F)ccc2F)S[C@@]1(CCCN)c1ccccc1 [filanesib]
How it was run: as §1

[3] = compound: CO[C@H]1C[C@@H]2CC[C@@H](C)[C@@](O)(O2)C(=O)C(=O)N2CCCC[C@H]2C(=O)O[C@H]([C@H](C)C[C@@H]2CC[C@H](n3cnnn3)[C@H](OC)C2)CC(=O)[C@H](C)/C=C(\C)[C@@H](O)[C@@H](OC)C(=O)[C@H](C)C[C@H](C)/C=C/C=C/C=C/1C [zotarolimus]
How it was run: as §1

[4] = compound: COc1cc(C(=O)O)ccc1NC(=O)[C@@H]1N[C@@H](CC(C)(C)C)[C@](C#N)(c2ccc(Cl)cc2F)[C@H]1c1cccc(Cl)c1F [idasanutlin]
How it was run: as §1

[5] = compound: COc1cc(Nc2ncc3c(n2)-c2ccc(Cl)cc2C(c2c(F)cccc2OC)=NC3)ccc1C(=O)O [alisertib]
How it was run: as §1

[6] = compound: COc1cc2nc(-c3cc(F)ccc3O)nc(N[C@@H]3CNC[C@H]3C(C)(C)O)c2cc1OC
How it was run: as §1

[7] = compound: COc1cc2ncnc(Nc3ccc(F)c(Cl)c3)c2cc1OCCCN1CCOCC1 [gefitinib]
How it was run: as §1

[8] = compound: COc1cccc2cc(-c3nc([C@H]4CC[C@H](C(=O)O)CC4)n4ncnc(N)c34)[nH]c12
How it was run: as §1

[9] = compound: CS(=O)(=O)CCNCc1ccc(-c2ccc3ncnc(Nc4ccc(OCc5cccc(F)c5)c(Cl)c4)c3c2)o1 [lapatinib]
How it was run: as §1

[10] = compound: CS(=O)(=O)N1CCN(Cc2cc3nc(-c4cccc5[nH]ncc45)nc(N4CCOCC4)c3s2)CC1 [pictilisib]
How it was run: as §1

[11] = compound: CS(=O)(=O)c1ccc(-c2cnc(N)c(C(=O)Nc3ccccc3)n2)cc1
How it was run: as §1

[12] = compound: C[C@@H](Oc1cc(-c2cnn(C3CCNCC3)c2)cnc1N)c1c(Cl)ccc(F)c1Cl [crizotinib]
How it was run: as §1

[13] = compound: C[C@@H]1COCCN1C2=NC(=NC(=C2)C3(CC3)S(=O)(=O)C)C4=C5C=CNC5=CC=C4
How it was run: as §1

[14] = compound: C[C@H](C1=CC=C(C=C1)C(=O)NC2=C3C=CNC3=NC=C2)N
How it was run: as §1

[15] = compound: C[C@H](Nc1ncnc2nc[nH]c12)c1cc2cccc(Cl)c2c(=O)n1-c1ccccc1 [duvelisib]
How it was run: as §1

[16] = compound: Cc1cc(Nc2cc(CN3CCOCC3)c3nc(C)c(Cc4ccc(Cl)cc4F)n3n2)n[nH]1 [gandotinib]
How it was run: as §1

[17] = compound: Cc1cc(Nc2cc(N3CCN(C)CC3)nc(Sc3ccc(NC(=O)C4CC4)cc3)n2)n[nH]1 [tozasertib]
How it was run: as §1

[18] = compound: Cc1cc(SCc2sc(-c3ccc(C(F)(F)F)cc3)nc2C)ccc1OCC(=O)O
How it was run: as §1

[19] = compound: Cc1ccc(-n2nc(C(C)(C)C)cc2NC(=O)Nc2ccc(OCCN3CCOCC3)c3ccccc23)cc1 [doramapimod]
How it was run: as §1

[20] = compound: Cc1ccc(C(=O)N(CCCN)[C@@H](c2nc3cc(Cl)ccc3c(=O)n2Cc2ccccc2)C(C)C)cc1 [ispinesib]
How it was run: as §1

Sequence of UniProt P21333 (P21333 whole entry, looked up): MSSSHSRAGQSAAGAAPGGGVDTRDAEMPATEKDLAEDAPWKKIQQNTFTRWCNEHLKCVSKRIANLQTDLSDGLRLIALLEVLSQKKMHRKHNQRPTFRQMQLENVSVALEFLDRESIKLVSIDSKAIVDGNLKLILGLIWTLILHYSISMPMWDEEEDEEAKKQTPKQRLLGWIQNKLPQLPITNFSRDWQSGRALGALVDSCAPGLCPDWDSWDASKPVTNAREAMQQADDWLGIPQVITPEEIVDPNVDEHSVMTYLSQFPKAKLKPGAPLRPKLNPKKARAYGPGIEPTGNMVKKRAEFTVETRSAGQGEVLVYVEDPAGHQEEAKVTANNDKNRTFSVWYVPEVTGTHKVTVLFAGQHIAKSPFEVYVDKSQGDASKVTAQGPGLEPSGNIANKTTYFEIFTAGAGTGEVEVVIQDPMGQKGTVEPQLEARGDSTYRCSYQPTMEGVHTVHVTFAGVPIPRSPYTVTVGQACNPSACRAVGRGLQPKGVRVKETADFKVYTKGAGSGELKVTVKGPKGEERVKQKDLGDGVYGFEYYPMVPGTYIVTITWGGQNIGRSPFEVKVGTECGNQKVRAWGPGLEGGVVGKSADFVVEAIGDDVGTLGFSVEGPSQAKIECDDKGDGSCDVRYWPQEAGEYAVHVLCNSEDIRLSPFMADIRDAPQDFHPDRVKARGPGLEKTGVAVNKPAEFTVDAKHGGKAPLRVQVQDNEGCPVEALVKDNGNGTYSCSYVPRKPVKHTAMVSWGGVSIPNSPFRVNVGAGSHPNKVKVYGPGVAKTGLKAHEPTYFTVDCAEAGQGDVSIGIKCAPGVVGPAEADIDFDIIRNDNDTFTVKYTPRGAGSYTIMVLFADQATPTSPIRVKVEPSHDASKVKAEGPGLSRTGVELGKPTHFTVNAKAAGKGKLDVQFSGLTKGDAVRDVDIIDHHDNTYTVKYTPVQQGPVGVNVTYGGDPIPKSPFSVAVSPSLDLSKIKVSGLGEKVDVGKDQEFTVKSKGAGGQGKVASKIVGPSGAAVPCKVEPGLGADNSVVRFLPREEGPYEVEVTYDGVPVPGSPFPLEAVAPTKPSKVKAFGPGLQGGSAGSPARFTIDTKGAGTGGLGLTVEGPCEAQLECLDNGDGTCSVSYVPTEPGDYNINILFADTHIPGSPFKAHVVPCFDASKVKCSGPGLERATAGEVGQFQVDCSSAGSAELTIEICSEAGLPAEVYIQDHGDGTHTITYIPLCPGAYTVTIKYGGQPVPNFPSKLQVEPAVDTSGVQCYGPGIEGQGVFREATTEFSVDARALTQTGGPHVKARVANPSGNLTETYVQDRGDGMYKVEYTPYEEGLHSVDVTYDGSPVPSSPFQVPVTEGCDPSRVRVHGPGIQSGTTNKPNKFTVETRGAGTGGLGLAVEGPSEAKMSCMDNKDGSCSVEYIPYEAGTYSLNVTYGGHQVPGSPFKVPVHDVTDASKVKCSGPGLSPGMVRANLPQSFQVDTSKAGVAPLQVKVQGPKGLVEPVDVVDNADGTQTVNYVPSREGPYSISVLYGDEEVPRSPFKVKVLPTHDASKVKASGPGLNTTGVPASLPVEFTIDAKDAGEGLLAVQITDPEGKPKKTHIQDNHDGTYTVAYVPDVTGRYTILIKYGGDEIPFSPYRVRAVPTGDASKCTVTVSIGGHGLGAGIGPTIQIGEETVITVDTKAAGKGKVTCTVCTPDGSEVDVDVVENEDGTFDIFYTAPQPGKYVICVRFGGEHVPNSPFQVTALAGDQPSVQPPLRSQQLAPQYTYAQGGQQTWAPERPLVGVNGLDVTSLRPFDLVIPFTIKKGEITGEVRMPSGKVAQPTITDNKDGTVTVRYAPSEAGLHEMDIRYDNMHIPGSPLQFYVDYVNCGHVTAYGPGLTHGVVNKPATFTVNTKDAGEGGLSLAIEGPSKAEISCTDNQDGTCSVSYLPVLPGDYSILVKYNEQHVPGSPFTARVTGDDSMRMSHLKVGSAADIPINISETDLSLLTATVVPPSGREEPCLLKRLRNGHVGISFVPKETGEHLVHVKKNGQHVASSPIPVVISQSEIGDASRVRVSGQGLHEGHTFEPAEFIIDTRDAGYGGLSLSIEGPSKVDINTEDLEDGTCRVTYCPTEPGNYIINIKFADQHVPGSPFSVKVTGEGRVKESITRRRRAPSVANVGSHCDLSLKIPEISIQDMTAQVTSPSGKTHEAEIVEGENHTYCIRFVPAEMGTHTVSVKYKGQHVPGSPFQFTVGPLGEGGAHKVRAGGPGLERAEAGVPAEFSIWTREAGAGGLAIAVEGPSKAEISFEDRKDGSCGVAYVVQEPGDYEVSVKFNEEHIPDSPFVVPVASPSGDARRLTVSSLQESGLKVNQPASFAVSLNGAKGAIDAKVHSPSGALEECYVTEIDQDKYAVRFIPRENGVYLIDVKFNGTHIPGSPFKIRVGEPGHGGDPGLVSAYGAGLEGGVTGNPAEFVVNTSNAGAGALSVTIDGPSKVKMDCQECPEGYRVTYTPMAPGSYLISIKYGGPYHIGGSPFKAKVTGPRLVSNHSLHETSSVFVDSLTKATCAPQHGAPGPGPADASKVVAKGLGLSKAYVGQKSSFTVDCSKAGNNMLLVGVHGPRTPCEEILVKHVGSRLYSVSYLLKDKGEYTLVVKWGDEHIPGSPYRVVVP
Sequence of UniProt P23327 (P23327 whole entry, looked up): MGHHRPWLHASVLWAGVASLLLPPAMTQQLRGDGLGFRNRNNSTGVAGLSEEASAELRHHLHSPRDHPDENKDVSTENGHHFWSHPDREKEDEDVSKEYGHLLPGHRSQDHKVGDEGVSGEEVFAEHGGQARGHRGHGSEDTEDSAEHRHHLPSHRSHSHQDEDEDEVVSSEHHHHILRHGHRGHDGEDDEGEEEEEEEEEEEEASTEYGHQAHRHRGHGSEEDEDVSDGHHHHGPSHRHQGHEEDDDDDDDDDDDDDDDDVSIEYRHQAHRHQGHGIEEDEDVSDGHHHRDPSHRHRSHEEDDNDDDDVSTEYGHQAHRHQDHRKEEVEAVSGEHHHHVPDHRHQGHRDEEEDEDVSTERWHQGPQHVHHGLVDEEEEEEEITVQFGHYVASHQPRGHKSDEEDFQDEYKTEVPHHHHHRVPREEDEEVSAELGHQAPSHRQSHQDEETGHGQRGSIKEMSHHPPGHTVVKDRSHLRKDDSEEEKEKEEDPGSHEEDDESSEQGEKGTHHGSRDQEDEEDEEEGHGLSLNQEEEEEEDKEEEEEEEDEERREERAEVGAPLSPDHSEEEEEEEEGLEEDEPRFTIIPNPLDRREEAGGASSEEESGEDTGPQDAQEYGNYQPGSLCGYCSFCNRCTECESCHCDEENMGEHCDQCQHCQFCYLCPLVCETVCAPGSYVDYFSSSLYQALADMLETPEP
Sequence of UniProt P63218 (P63218 whole entry, looked up): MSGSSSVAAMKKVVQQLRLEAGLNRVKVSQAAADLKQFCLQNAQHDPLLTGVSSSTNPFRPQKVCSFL
Sequence of UniProt Q03014 (Q03014 whole entry, looked up): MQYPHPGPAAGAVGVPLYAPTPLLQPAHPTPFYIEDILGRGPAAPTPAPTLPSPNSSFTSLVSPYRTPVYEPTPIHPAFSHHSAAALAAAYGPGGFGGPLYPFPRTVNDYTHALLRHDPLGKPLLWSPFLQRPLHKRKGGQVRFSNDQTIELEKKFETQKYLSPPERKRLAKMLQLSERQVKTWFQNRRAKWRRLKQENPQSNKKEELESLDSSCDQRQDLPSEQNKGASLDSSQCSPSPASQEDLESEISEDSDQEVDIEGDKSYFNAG
Sequence of UniProt Q9UKD1 (Q9UKD1 whole entry, looked up): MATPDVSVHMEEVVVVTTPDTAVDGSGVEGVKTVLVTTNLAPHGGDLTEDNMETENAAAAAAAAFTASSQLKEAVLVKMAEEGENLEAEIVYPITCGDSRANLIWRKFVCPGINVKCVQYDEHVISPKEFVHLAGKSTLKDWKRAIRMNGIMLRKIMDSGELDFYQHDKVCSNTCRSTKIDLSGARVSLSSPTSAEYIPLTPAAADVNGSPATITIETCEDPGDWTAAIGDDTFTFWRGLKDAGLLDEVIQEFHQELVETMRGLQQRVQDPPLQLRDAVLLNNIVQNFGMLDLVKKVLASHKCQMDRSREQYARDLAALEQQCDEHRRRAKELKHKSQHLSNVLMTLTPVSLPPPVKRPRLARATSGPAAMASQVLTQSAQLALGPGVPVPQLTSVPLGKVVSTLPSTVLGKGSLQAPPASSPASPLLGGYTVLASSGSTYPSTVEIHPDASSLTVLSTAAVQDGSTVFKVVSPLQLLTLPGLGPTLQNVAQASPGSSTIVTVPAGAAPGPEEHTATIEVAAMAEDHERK
Sequence of UniProt Q92769 (Q92769 whole entry, looked up): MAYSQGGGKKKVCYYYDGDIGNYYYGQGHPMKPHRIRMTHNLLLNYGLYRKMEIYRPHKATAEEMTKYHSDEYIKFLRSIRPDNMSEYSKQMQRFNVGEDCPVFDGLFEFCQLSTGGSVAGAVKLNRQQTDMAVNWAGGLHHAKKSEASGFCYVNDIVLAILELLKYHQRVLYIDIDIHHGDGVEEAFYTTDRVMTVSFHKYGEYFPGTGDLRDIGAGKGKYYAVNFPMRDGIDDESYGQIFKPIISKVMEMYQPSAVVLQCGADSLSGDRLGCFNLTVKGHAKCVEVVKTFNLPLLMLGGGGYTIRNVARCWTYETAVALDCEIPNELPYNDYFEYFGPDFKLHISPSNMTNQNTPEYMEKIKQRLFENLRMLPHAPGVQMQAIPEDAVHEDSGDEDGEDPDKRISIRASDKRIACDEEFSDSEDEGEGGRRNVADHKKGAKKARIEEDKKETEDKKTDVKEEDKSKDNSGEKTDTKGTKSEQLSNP
Sequence of UniProt P48507 (P48507 whole entry, looked up): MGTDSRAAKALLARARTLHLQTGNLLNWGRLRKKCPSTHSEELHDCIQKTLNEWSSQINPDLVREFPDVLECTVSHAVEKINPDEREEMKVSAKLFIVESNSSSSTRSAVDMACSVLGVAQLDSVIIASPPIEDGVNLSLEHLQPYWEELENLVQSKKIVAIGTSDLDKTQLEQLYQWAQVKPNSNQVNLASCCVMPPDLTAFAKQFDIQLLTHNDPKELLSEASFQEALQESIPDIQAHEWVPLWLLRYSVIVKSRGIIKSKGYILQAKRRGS

Target	log2 fold change [1]	log2 fold change [2]	log2 fold change [3]	log2 fold change [4]	log2 fold change [5]	log2 fold change [6]	log2 fold change [7]	log2 fold change [8]	log2 fold change [9]	log2 fold change [10]	log2 fold change [11]	log2 fold change [12]	log2 fold change [13]	log2 fold change [14]	log2 fold change [15]	log2 fold change [16]	log2 fold change [17]	log2 fold change [18]	log2 fold change [19]	log2 fold change [20]
GAK (UniProt O14976)	-0.013	0.024	0.033	-0.748	-0.025	1.44	0.84	-0.107	0.143	0.226	0.49	0.115	-0.081	1.26	-0.245	0.02	0.223	-0.121	0.206	-0.157
GMEB2 (UniProt Q9UKD1)	-0.027	0.04	0.03	0.073	-0.009	0.053	0.038	0.027	-0.022	0.101	-0.012	0.041	-0.063	-0.09	-0.028	-0.001	0.051	0.009	0.053	0.071
FLNA (UniProt P21333)	0.042	0.026	0.043	-0.066	0.036	0.039	0.03	-0.095	-0.049	0.031	0.014	-0.078	-0.01	0.04	-0.014	-0.045	0.108	0.127	-0.013	-0.025
FNTB (UniProt P49356)	0.088	0.26	0.159	-0.024	-0.074	-0.057	0.02	0.024	0.18	-0.165	0.104	0.054	-0.035	-0.137	0.085	0.169	-0.012	-0.043	-0.012	0.109
GCLM (UniProt P48507)	0.066	-0.004	0.071	-0.124	-0.003	0.026	0.06	-0.057	0.011	0.046	0.058	-0.003	0.042	-0.019	-0.007	-0.15	0.108	0.06	-0.072	0.076
GLUD1 (UniProt P00367)	-0.012	-0.118	-0.007	-0.047	-0.039	-0.001	0.076	0.057	0.178	0.367 (active)	0.16	-0.016	0.058	0.005	0.006	0.141	-0.071	-0.057	0.048	-0.048
GOLGB1 isoform 2 (UniProt Q14789)	-0.16	0.337 (active)	-0.04	0.066	-0.069	0.072	-0.02	-0.051	0.046	0.066	-0.135	-0.012	-0.314 (active)	0.19	0.004	-0.031	0.211	-0.025	0.056	0.012
IGF2BP2 (UniProt Q9Y6M1)	-0.111	0.301	0.104	0.136	-0.103	-0.105	0.007	-0.113	0.046	-0.043	0.009	-0.062	-0.186	0.531 (active)	-0.161	0.139	0.012	0.158	0.288	-0.182
HHEX (UniProt Q03014)	0.178	-0.007	-0.102	0.035	0.002	-0.04	-0.016	0.053	-0.004	-0.012	-0.014	-0.027	-0.104	0.49	-0.072	-0.042	-0.019	0.021	0.05	-0.128
GNG5 (UniProt P63218)	0.082	0.086	-0.016	0.065	-0.146	-0.022	0.224	0.079	-0.006	-0.087	0.014	0.094	0.207	-0.13	0.134	0.055	0.063	-0.071	0.008	0.216
HRC (UniProt P23327)	-0.089	0.019	-0.032	0.035	-0.059	-0.008	0.035	-0.007	-0.039	0.017	0.027	0.096	-0.342 (active)	0.012	0.062	0.064	-0.053	-0.033	-0.033	0.037
HDAC2 (UniProt Q92769)	-0.144	0.029	0.008	0.008	-0.041	0	0.007	0.017	0.063	0.024	-0.01	0.08	-0.02	-0.046	0.022	0.003	-0.002	-0.029	0.011	0.072
